Compounds with a hit are over-represented: about 1.3% of the library has one in this group of screens.
AGP1-GFP MLPCN: modulators of AGP1-GFP expression in yeast TOR pathway, primary screen, cell-based, multiplex flow cytometry, S. cerevisiae, MLPCN library | 3 h; GFP as percent of DMSO wells | GFP response vs DMSO, % at 10 µM | actives 0.02% (n = 320,000);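 active means GFP response relative to DMSO above a set limit, near screen average plus 3 SD, cut at about 150% in these data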;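 further: median GFP channel fluorescence of the gated AGP1 strain per well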
LAP4-GFP MLPCN: modulators of LAP4-GFP expression in yeast, primary screen, S. cerevisiae, multiplex flow cytometry, MLPCN library; 3 h; median GFP as percent of DMSO wells; actives 0.34% (n = 320,000); GFP response vs DMSO, % at 10 µM; AID 2023, 2009;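 active means GFP response vs DMSO above a set limit, about the screen mean plus 3 SD, cut at about 150% in these data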
Efflux pump inh: inhibitors of Candida efflux pumps in yeast, primary screen, S. cerevisiae, Nile Red, multiplex. S. cerevisiae Candida pump triplex. inhibition, % at 10 µM. actives 0.44% (n = 330,000);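 active means plate passing quality check with inhibition over a set limit, or well fluorescence over plate mean plus 4 SD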;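 further: Nile Red retained in pooled yeast measured as flow cytometry median fluorescence; 0% = buffer negative control and 100% = Enniatin B positive control; higher means more Nile Red kept so more efflux inhibition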
CIT2 TOR yeast: modulators of CIT2-GFP expression in yeast, primary screen, S. cerevisiae, GFP fusion, multiplex flow cytometry, MLPCN library; S. cerevisiae CIT2-GFP strain, 3 h; 100 means same as DMSO wells; GFP response vs DMSO, % at 10 µM; actives 0.065% (n = 320,000); AID 2029, 2009;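 active means GFP response relative to DMSO above a set limit, near the screen mean plus 3 SD, cut at about 150% in these data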;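 further: ratio of well median GFP fluorescence to mean of DMSO wells on the plate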
MEP2-GFP yeast: modulators of MEP2-GFP levels in yeast, primary screen, S. cerevisiae, multiplex flow cytometry, MLPCN library. S. cerevisiae MEP2-GFP strain, 3 h; 100% = DMSO control level. GFP response vs DMSO, % at 10 µM. actives 0.51% (n = 330,000). AID 2016, 2009;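 active means GFP response versus DMSO above a set limit, roughly screen mean plus 3 SD, cut at about 180% in these data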;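 further: median GFP fluorescence of the barcode-gated MEP2-GFP cells per well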
RPL19A TOR yeast: RPL19A-GFP expression modulators in yeast, primary screen, cell-based, S. cerevisiae, multiplex flow cytometry, MLPCN | S. cerevisiae RPL19A-GFP strain, 3 h; active compounds read low | actives 0.3% (n = 330,000) | percent response vs DMSO, % at 10 µM;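 active means percent response vs DMSO below 50%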;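 further: median channel GFP fluorescence of the barcoded RPL19A-GFP strain; ratio of sample median GFP to plate DMSO average so 100% = DMSO; lower means less RPL19A-GFP as with rapamycin TOR inhibition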
Cmpd fluor yeast: flagged as fluorescent in efflux inhibitor counter-screen | shares compounds with Efflux pump inh | S. cerevisiae AD/pABC3, compound fluorescence, flow cytometry | fluorescence ratio to DMSO, % at 10 µM | actives 4% (n = 1,700);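 active means fluorescence ratio to DMSO above its plate's cutoff, the plate mean ratio plus 5 SD, cut at about 210% in these data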;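 further: unstained yeast with no Nile Red so the signal is compound autofluorescence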
Mdr1 pump inh: inhibitors of Candida albicans Mdr1 efflux, confirmation, flow cytometry, singleplex, Cherry Pick1 set | shares compounds with Efflux pump inh | S. cerevisiae AD/CaMDR1, Nile Red efflux | inhibition, % at 10 µM | actives 1% (n = 1,700) | AID 588518, 2011; in the data active means inhibition above about 26%;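 further: 0% = DMSO vehicle and 100% = reference inhibitor; higher means more Nile Red retained so more efflux inhibition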
Cdr2 pump inh: inhibitors of Candida albicans Cdr2 efflux pump, confirmation, S. cerevisiae AD/CaCDR2, flow cytometry, cherry pick 1, singleplex; shares compounds with Efflux pump inh; Nile Red retention; Nile Red retention ratio vs DMSO, % at 10 µM; actives 4% (n = 1,700); AID 588520, 2011; in the data active means Nile Red retention ratio vs DMSO above about 190%;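 further: higher ratio means more blocking of Cdr2 efflux of the dye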
CaCdr1 efflux inh: inhibitors of Candida albicans Cdr1 efflux pump, confirmation, S. cerevisiae AD/CaCDR1, flow cytometry, cherry pick 1, singleplex; actives 1% (n = 1,700); shares compounds with Efflux pump inh; Nile Red efflux; AID 588522, 2011; inhibition, % at 10 µM;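 active means inhibition above the screen-wide mean plus twice its standard deviation, cut at about 32% in these data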
* hit, by the source's call; x = no result given.

SMILES	AGP1-GFP MLPCN	LAP4-GFP MLPCN	Efflux pump inh	CIT2 TOR yeast	MEP2-GFP yeast	RPL19A TOR yeast	Cmpd fluor yeast	Mdr1 pump inh	Cdr2 pump inh	CaCdr1 efflux inh
C#CCNC(=O)C1=C[C@@H](c2ccc(Br)cc2)[C@H](CCCO)[C@@H](OCC)O1	105	94	0	102	105	96	x	x	x	x
O=C1/C(=C\c2ccco2)SC(=S)N1c1ccc(O)cc1	108	96	0.4*	104	108	95	103	0	98	0
CN(Cc1ccc(F)cc1)C(=O)c1ccc(NS(=O)(=O)c2ccccc2)cc1	104	107	0	102	99	98	x	x	x	x
Cc1cc(NC(=O)CSc2nnc3ccc(-c4ccc(F)cc4)nn23)no1	103	103	0	95	100	97	x	x	x	x
CCCn1c(=N)c(C#N)cc2c(=O)n3cccc(C)c3nc21	102	102	0	95	107	97	x	x	x	x
CSc1nsc(SC)c1C(=O)NC(=O)Nc1cccnc1	110	115	0.8*	106	101	97	107	0	112	0
Cc1noc(C)c1COc1ccccc1C(=O)N1CCN(c2cccc(C(F)(F)F)c2)CC1	86	89	1.1*	88	87	91	112	0	110	0
CC(OC(=O)c1ccc2c(=O)n3c(nc2c1)CCCCC3)C(N)=O (configuration not stated)	104	102	0	101	110	107	x	x	x	x
CC(=O)Nc1ccc(S(=O)(=O)N2CCN=C2SCc2ccc(C)cc2)cc1	100	110	0	96	107	100	x	x	x	x
O=C(C1CCC1)N1CCc2cc(S(=O)(=O)NCC3COc4ccccc4O3)ccc21 (configuration not stated)	98	100	0	92	100	96	x	x	x	x
O=C(CSc1nnc(Cc2cccs2)n1Cc1ccco1)Nc1ccc(Cl)cc1Cl	93	101	0	83	95	94	101	0	100	0
CCn1cc(C(=O)NCCc2ccc(OC)c(OC)c2)c(=O)c2cc(S(=O)(=O)N3CCOCC3)ccc21	102	130	0	103	99	96	x	x	x	x
Cc1ccc(/C=N/NC(=O)c2csc3c2CCCC3)cc1	98	118	0	91	92	98	x	x	x	x
CC(=O)N/N=C/c1ccccc1OCCOc1cccc(C)c1	83	89	0	81	102	91	x	x	x	x
COc1ccc(-c2nc(Cn3c(SCc4cccc(F)c4)nc4ccncc43)c(C)o2)cc1OC	95	99	0.5*	95	99	101	108	1	106	0
Cn1cccc1/C=N/NC(=O)CSc1nc2ccccc2n1C	113	104	0	108	84	94	x	x	x	x
COc1ccccc1C(=O)COC(=O)c1ccccc1OCC(=O)Nc1ccc(SC(F)F)cc1	100	97	11*	106	96	100	103	0	107	0
CCCCn1c(N)c(N(CCOC)C(=O)COC(=O)COc2ccccc2C#N)c(=O)[nH]c1=O	99	104	0	95	100	96	x	x	x	x
Cn1c(=O)c(=O)n(C)c2cc(S(=O)(=O)N3CCc4ccccc43)ccc21	105	117	0.8*	102	114	101	238	0	96	0
Cc1cc(C)nc(SCc2nnc(SCC(=O)Nc3ccc(C)c(C)c3)n2Cc2ccco2)n1	106	87	1.0*	x	99	102	219	1	100	9
